Compound activity deposited in PubChem by National Center for Advancing Translational Sciences (NCATS).
Gal4-VP16 FLuc = counter-screen for ROR gamma inhibitors: Gal4-VP16 reporter; 3.5% of 310,000 active; Drosophila S2 Gal4-VP16 UAS-luciferase, luminescence, 20 h; AID 2546; Potency, µM (doses to about 53.6 µM), inactives show at the highest dose activity, negative = inhibition, hits mostly inhibitors;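 further: Gal4-VP16 expression switched on by copper sulfate through the metallothionein promoter; on the % scale 0 is the no-effect control and ±100 the full control effect; nearly all actives have a fitted effect of over 50% in size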
HepG2 viability = HepG2 cytotoxicity, counter-screen for TGF-b inhibitors. HepG2 CAGA-GFP viability, ATP luminescence, 18 h. Potency, µM (top dose mostly 46.1 µM), inactives show at the highest dose activity change, negative = cytotoxicity, usual class: cytotoxic. 0.76% of 410,000 active
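CellTiter-Glo luminescence gave cytotoxicity after 18 hours at 37 degrees C. The cells were HepG2 CAGA-GFP in 1% FBS DMEM, stimulated with 500 pg/mL TGF-beta after compound addition. %Activity was normalised to no-cell wells (complete cell-killing) and DMSO (no toxicity), and curves were fitted and classified.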
RORgamma inh = blocks mouse ROR gamma transcriptional activity; Drosophila S2 Gal4-RORgamma UAS-luciferase reporter, 20 h; 5.4% of 310,000 active; Potency, µM (titrated, usually from 53.6 µM), for inactives: at the highest dose activity change, negative = inhibition, most hits filed as inhibitors; P51450; further: on the % scale 0 is the no-effect control and ±100 the full control effect; nearly all actives have a fitted effect of over 60% in size
Target sequence (P51450 whole entry, looked up, the tested form may be a part): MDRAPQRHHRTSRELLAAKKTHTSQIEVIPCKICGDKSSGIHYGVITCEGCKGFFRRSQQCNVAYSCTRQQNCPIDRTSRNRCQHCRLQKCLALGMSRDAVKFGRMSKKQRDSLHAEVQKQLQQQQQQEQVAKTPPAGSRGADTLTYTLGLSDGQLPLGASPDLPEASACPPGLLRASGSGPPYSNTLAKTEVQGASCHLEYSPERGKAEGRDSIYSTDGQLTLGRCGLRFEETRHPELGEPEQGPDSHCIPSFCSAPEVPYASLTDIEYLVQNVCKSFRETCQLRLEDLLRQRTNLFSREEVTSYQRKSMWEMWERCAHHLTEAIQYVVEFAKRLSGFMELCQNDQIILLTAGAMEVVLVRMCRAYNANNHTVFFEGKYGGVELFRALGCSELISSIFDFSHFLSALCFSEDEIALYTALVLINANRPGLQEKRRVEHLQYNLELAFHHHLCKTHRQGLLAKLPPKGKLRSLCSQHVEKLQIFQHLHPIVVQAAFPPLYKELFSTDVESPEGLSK
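Luminescence from a UAS-regulated Photinus luciferase reporter in stably transfected Drosophila Schneider cells is measured; decreased signal marks ROR gamma inhibition. Fusion expression is induced by 700 uM copper sulfate for 20 hr.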
TGFb SMAD3 inh = TGF-b pathway inhibition; HepG2 CAGA-GFP TGF-b/SMAD3 reporter, GFP fluorescence, 18 h; TGF-beta stimulated, 500 pg/mL final; AID 588855; Potency, µM (series often up to 46.1 µM), inactives show at the top dose activity, negative = inhibition, most hits filed as inhibitors; 1.2% of 410,000 active; further: on the % scale 0 is the no-effect control and ±100 the full control effect; nearly all actives have a fitted effect of over 65% in size
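Smad-responsive CAGA-GFP expression was quantified in HEPG2 cells exposed to compounds and 500 pg/mL final TGF-beta for 18 h at 37 degrees C; unstimulated wells defined full inhibition.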
ATXN viability = cell viability loss in ATXN counter-screen | S2 cells (HEK-293 line with an ATXN2-luciferase reporter) viability, CellTiter-Fluor protease fluorescence, 24 h | Potency, µM (highest dose often 56.7 µM), actives largely listed as cytotoxic | 0.49% of 400,000 active; further: nearly all actives have a fitted effect of over 40% in size
ATXN2 expr inh = reduces ATXN2 reporter expression in HEK-293 cells; AID 1745845; 0.72% of 360,000 active; Potency, µM (highest dose often 57 µM), for inactives: at the highest dose activity change, negative = inhibition, most hits filed as inhibitors; HEK-293 ATXN2-luciferase reporter, luminescence, 24 h; further: on the % scale 0 is the no-effect control and ±100 the full control effect; nearly all actives have a fitted effect of over 55% in size
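ATXN2-luciferase reporter cells (luciferase flanked by upstream and downstream ATXN2 gene portions) were treated 24 h at 37 °C with compounds at up to 57 uM. SteadyGlo luminescence gave expression; GF-AFC fluorescence gave viability.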
* hit, by the source's call; i = inactive; ? = inconclusive; . = no result given. Sampled rows, rich in hits. Any-hit rate of the full collection: about 6.3%. The call rests on the fitted dose curve; in most records, active means well fitted curve in the direction sought with a large enough effect; inconclusive means small, poorly fitted or top-dose-only effect, or another doubt; inactive means no such curve, though single readings can be large; an effect the other way counts as inactive or inconclusive. Potency means the concentration at half of the fitted maximal effect.

SMILES	Gal4-VP16 FLuc	HepG2 viability	RORgamma inh	TGFb SMAD3 inh	ATXN viability	ATXN2 expr inh
COc1ccc(-c2nc3c(C)cc(Br)cn3c2CC(C)(C)C)cc1OC	.	-17%	.	?	?	4%
O=C(NCCc1nnc2n1CCN(Cc1c(F)cccc1F)CC2)c1ccc(F)cc1	.	.	.	.	i	.
C[C@H]1CN=C(N(C)C)N1CCc1ccccc1	.	10%	.	5%	i	-1%
CN=c1scc(C)n1/N=C/c1ccc(O)cc1	2.5µM*	0%	?	3%	i	9%
Oc1ccc(/C=N/N=C(c2ccccc2)c2ccccc2)c(O)c1O	?	-15%	?	3%	?	?
COc1ccc(Cl)cc1-c1n[nH]c(=S)n1C	2%	8%	?	9%	i	-7%
CN(C)c1ccc(C(=O)OCC(=O)c2ccc[nH]2)cc1	.	-33%	.	4%	i	77%
CCOc1ccc(NC(=S)N(CCOC)C(C)c2cccnc2)cc1 (stereo not drawn)	-1%	-32%	11µM*	-21%	i	1%
CCCn1c(NC(=O)C2COc3ccccc3O2)nc2ccccc21 (stereo not drawn)	1.4µM*	-4%	1.4µM*	-14%	i	-19%
Cc1ccc(N=Nc2c(N)[nH]n3c(=O)cc(-c4ccccc4)nc23)cc1	?	-30%	-14%	10%	?	?
COc1ccc(C)cc1NC(=O)CSc1ccc(-c2ccccn2)nn1	2%	0%	17%	?	?	14µM*
NC1=Nc2cccc3cccc1c23	-14%	-2%	?	-22%	.	?
CCC(=O)N1CCCc2cc(S(=O)(=O)N3CCC(C(=O)NC4CCCCC4)CC3)ccc21	.	-21%	.	-18%	i	-5%
CC(=O)Nc1sc2c(c1-c1nc3ccccc3s1)CN(C(C)C)CC2	.	4%	.	34%	i	3.5µM*
COc1cc(C(=O)N/N=C/c2sccc2C)cc(OC)c1OC	?	-2%	20µM*	?	?	-6%
S=c1[nH]nc(C23CC4CC(CC(C4)C2)C3)n1Cc1ccco1	11µM*	-6%	1.3µM*	-4%	i	-2%
CCCC(=O)N(C1CC(C)C(C#N)(C#N)C1(C#N)C#N)N(C)C (stereo not drawn)	0%	-96%	33%	11µM*	?	?
CCc1nnc(NC(=O)C2Cc3ccccc3CN2S(=O)(=O)c2c(C)c(C)cc(C)c2C)s1 (stereo not drawn)	-13%	-1%	11µM*	?	i	33%
c1ccc(-c2cn3nc(-c4ccccc4)sc3n2)cc1	.	17%	.	18%	i	2%
Cc1cc(NC(=O)CSc2nc3ccccc3[nH]2)n(-c2ccccc2)n1	-5%	1%	26%	-6%	i	.
CC(C)C(=O)SCCCCCCC(=O)Nc1nc(-c2ccccc2)cs1	?	.	-7%	.	.	.
C/C=C/c1cccc(-c2nc(C(=O)N3CCOCC3)cc3c2[C@H](CCO)N(C(=O)NC(C)C)C3)c1	.	.	.	.	?	-8%
COC(=O)c1ccc(Cn2c(C)c(C(=O)NCc3cccc([N+](=O)[O-])c3)sc2=O)o1	.	6%	.	-2%	i	9%
Cc1ccc(/C=N/n2c(-c3cccnc3)n[nH]c2=S)s1	?	4%	7.1µM*	-20%	i	-4%
CN(C)c1ccc(N=Nc2ccc(C(=O)O)cc2)cc1	1.4µM*	-2%	0.5µM*	5%	?	-42%
SMILES	Gal4-VP16 FLuc	HepG2 viability	RORgamma inh	TGFb SMAD3 inh	ATXN viability	ATXN2 expr inh
Fc1ccc(-n2ncc3c(Nc4ccc(Oc5ccc(Cl)cc5)cc4)ncnc32)cc1	.	-13%	.	4%	i	2%
CS(=O)(=O)c1ccc2nc(NC(=O)c3cccs3)sc2c1	8.9µM*	10µM*	14µM*	-22%	i	?
CCOC(=O)c1c(C)[nH]c(C(C)=NNC(=O)c2cccs2)c1C	.	-34%	.	-31%	i	34%
COc1ccc(Cl)cc1NC(=O)CSc1nc(=O)n(Cc2ccco2)c2c1CCC2	.	-26%	.	?	?	?
Cn1cc(S(=O)(=O)N2CCc3ccccc32)cc1C(=O)NC(C)(C)C	5µM*	-29%	-6%	?	i	-13%
CCOc1ccccc1C(=O)N1CCN(CCc2ccccn2)CC1	.	6%	.	-12%	i	8%
COc1ccc(-c2cc(-c3c(O)c(OC)c4occc4c3OC)[nH]n2)cc1	?	-27%	?	?	i	2%
C/C(=N/Oc1nc(C)cc(C)n1)c1ccc(Cl)cc1Cl	?	5%	10µM*	6%	i	-7%
Cc1cc(C)c2oc(-c3ccc(C)c(NC(=S)NC(=O)c4cccs4)c3)nc2c1	?	0%	2µM*	?	i	3%
Cc1[nH]nc2c(=S)[nH]c(=O)[nH]c12	.	-26%	.	-11%	i	.
CNC(=S)N(CCc1c(C)[nH]c2ccc(C)cc12)Cc1cccs1	?	-28%	11µM*	?	i	-15%
CC(C)C#Cc1cnc2c(c1)C(=O)N([C@H](C)CO)C[C@@H](C)[C@H](CN(C)C(=O)Nc1ccccc1F)O2	.	-15%	.	-2%	i	9%
c1ccc2c(CCNc3ccc(Nc4ccncc4)cc3)c[nH]c2c1	.	.	.	.	.	15µM*
Oc1ccccc1C1C=C(c2ccc3c(c2)OCO3)NC(c2cccc(Cl)c2)N1 (stereo not drawn)	.	-39%	.	?	.	.
C/C(=N\NC(=O)c1ccc(-c2ccccc2)cc1)c1cccc(N)c1	-16%	-20%	13µM*	-4%	i	-21%
CCOc1cc(NC(=O)CCl)c(OCC)cc1NC(=O)CCl	20µM*	-57%	13µM*	1%	?	-37%
CCn1c(-c2ccc(F)cc2)n[nH]c1=S	2µM*	8%	1.1µM*	0%	i	8%
Cc1nc2cc(Cl)ccc2n1-c1ccccc1	-22%	-14%	16µM*	-11%	i	-7%
O=C1CCc2cc(S(=O)(=O)N3CCC(C(=O)NC4CCCC4)CC3)ccc2N1	6%	-2%	-15%	4%	i	2%
